RECQ1 helicase – blocks DNA unwinding by human RECQ1 | P46063 | RECQ1 DNA unwinding, red fluorescence kinetic read | Potency, µM (top dose mostly 57.3 µM), for the others: top-dose activity, negative = inhibition, most hits filed as inhibitors | 240,000 tested, 0.54% active;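 note: plate controls were vehicle for no effect and no enzyme for full effect; nearly all actives have a fitted effect of over 30% in size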
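50 nM RECQ1T1 preincubated 15 min with compound in Tris pH 8.0 buffer with MgCl2, DTT, Tween-20 and 2.5 ug/ml poly(dI-dC); started with 200 nM TAMRA/BHQ-2 forked duplex and 2 mM ATP. Unwinding read as fluorescence (525/598 nm), two reads 2 h apart.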
TRb SRC2 PPI – disrupts binding of human TR beta to SRC2; TRbeta-SRC2 peptide binding, fluorescence polarization; receptor liganded with 1 µM T3; Potency, µM (titrated, usually from 106 µM), without a hit: at the highest dose activity change, negative = inhibition, most hits filed as inhibitors; 280,000 tested, 0.065% active; AID 1469;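 note: plate controls were bound peptide for no effect and peptide without receptor for full effect; nearly all actives have a fitted effect of over 50% in size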
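Quantitative HTS by FP: 0.6 uM TRb LBD, 20 nM labeled SRC2 20-mer, 1 uM T3, 5% DMSO; 5 hr ambient incubation; % activity per concentration and potencies from concentration series.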
BLM inh – inhibitors of human Bloom syndrome helicase BLM; recombinant BLM DNA unwinding, fluorescence dequenching; 350,000 tested, 0.2% active; AID 2528; Potency, µM (highest dose often 56.1 µM), inactives show top-dose activity change, negative = inhibition, hits mostly inhibitors;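 note: plate controls were vehicle for no effect and no enzyme for full effect; nearly all actives have a fitted effect of over 35% in size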
WRN inhibitor – WRN helicase (human) inhibition. Q14191. WRN helicase unwinding, fluorescent forked duplex, kinetic. Potency, µM (titrated, usually from 114 µM), for the others: top-dose activity change, negative = inhibition, most hits filed as inhibitors. 360,000 tested, 0.46% active. AID 651768; note: nearly all actives have a fitted effect of over 55% in size
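Kinetic red-fluorescence monitoring (525/598 nm) tracks WRN helicase activity after 100 nM fluorophore-quencher forked duplex and 2 mM ATP are added to 20 nM enzyme pretreated 15 min at room temperature with compound.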
TR SRC2 fluor cs – Texas Red fluorescence interference in TRb-SRC2 counter-screen; TRb/SRC2 Texas Red total fluorescence interference; Potency, µM (titrated, usually from 106 µM), for the others: top-dose fluorescence change, negative = quenching; 280,000 tested, 0.29% active; active = well fitted curve in either direction with a large enough effect; inconclusive = small, poorly fitted or top-dose-only effect
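Human TRb ligand-binding domain at 0.6 uM with 20 nM Texas Red SRC2 peptide in Tris buffer containing 1 uM T3 and 5% DMSO, incubated with compound 5 h at ambient temperature. Total fluorescence (555/632 nm) calculated as parallel + 2 × perpendicular.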
APE1 inh-1 – APE1 (human) endonuclease inhibition; P27695; recombinant APE1, TAMRA/BHQ-2 abasic DNA cleavage fluorescence; Potency, µM (doses to about 65.8 µM), inactives show at the highest dose activity change, negative = inhibition, usual class: inhibitors; 350,000 tested, 0.35% active;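 note: plate controls were vehicle for no effect and reference inhibitor for full effect; nearly all actives have a fitted effect of over 55% in size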
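Enzyme (0.75 nM final) and test compound are incubated 15 min at room temperature before adding 50 nM quenched THF abasic-site duplex. Cleavage dequenches TAMRA, followed at 525/598 nm over three reads one minute apart.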
DNA dye displace – DNA dye displacement counter-screen activity; 480 tested, 7% active; Potency, µM (highest dose often 28.5 µM), for inactives: top-dose activity change, negative = inhibition, actives largely listed as inhibitors; shares compounds with APE1 inh-1; DNA fluorescent dye displacement counterscreen, fluorescence;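 note: loss of thiazole orange fluorescence as the dye is displaced from duplex DNA; 0% = ThO with dsDNA and no compound and -100% = ThO without dsDNA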
EndoIV counter – blocks E. coli endonuclease IV DNA cleavage; shares compounds with APE1 inh-1; E. coli Endo IV, fluorogenic AP-site DNA cleavage; Potency, µM (doses to about 27.1 µM), for inactives: at the highest dose activity change, negative = inhibition, usual class: inhibitors; 560 tested, 4% active; AID 2565;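 note: plate controls were uninhibited enzyme wells for no effect and no enzyme buffer wells for full effect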
APE1 inh-2 – confirmation of inhibitors of human APE1 endonuclease. AID 2572. shares compounds with APE1 inh-1. 750 tested, 44% active. purified APE1, fluorogenic abasic-site DNA cleavage. Potency, µM (highest dose often 57.1 µM), inactives show at the top dose activity change, negative = inhibition, most hits filed as inhibitors; note: nearly all actives have a fitted effect of over 30% in size
APE1 FP inh – compounds that displace a DNA probe from human APE1 | Potency, µM (titrated, usually from 28.5 µM), for inactives: at the highest dose activity, negative = inhibition, hits mostly inhibitors | shares compounds with APE1 inh-1 | AID 2573 | APE1 binding to TAMRA-labelled double-stranded DNA, fluorescence polarization displacement | 480 tested, 7% active
* hit, by the source's call; i = inactive; u = inconclusive; x = no result given; [ ] = dose if it differs, or a comment. Shown are actives, neighbours in structure and some others; about 0.91% of the full set was active somewhere. Unless noted, calls come from the whole dose curve; as a rule, active = well fitted curve in the direction sought with a large enough effect; inconclusive = small, poorly fitted or top-dose-only effect, or another doubt; inactive = no such curve, though single readings can be large; an effect the other way counts as inactive or inconclusive. Unless noted, % is set by controls: 0 for no effect and ±100 for the full control effect; potency is the fitted concentration of half-maximal effect.

SMILES | RECQ1 helicase | TRb SRC2 PPI | BLM inh | WRN inhibitor | TR SRC2 fluor cs | APE1 inh-1 | DNA dye displace | EndoIV counter | APE1 inh-2 | APE1 FP inh
CC(C)COc1ccc(-c2nn(-c3ccccc3)cc2/C=C2/SC(=S)N(CC(=O)O)C2=O)cc1 | x | x | u | 1% | x | -30% | x | x | x | x
O=C1c2ccc(O)c(O)c2C(=O)c2c(O)ccc(O)c21 | 32µM* | 25µM* | -27% | x | 45µM*[fluorescent] | 3.2µM* | x | 14µM* | 4µM* | x
COC(=O)c1sccc1S(=O)(=O)N1CCN(c2cccc(C)c2C)CC1 | x | -2% | -10% | x | -16% | x | x | x | x | x
Cn1c(=O)c2c(ncn2CC(=O)N/N=C/c2c[nH]c3ccccc23)n(C)c1=O | -6% | -1% | -4% | x | 0% | 8% | x | x | u | x
CC(=O)N1C(=O)c2cccc3cccc(c23)C(=O)N1C(C)=O | -4% | 0% | 1% | 15% | 1% | -2% | x | x | x | x
O=Cc1ccc2oc3nc4n(c(=O)c3c(=O)c2c1)CCCS4 | 13µM* | 13% | 28µM* | 20µM* | -15% | u | x | x | 32µM* | x
CCn1cc(C(=O)O)c(=O)c2cnc(N3CCN(C(=S)Nc4ccccc4Cl)CC3)nc21 | -5% | -7% | -5% | -6% | -2% | 1% | x | x | x | x
O=C(NCCc1ccc(Cl)cc1)C1=CC=CN2CCS(=O)(=O)N=C12 | x | x | x | 13% | x | -5% | x | x | x | x
Cc1ccc(S(=O)(=O)Oc2ccc(N=Nc3ccc(-c4ccc(N=Nc5c(O)ccc6cc(S(=O)(=O)O)cc(S(=O)(=O)O)c56)c(C)c4)cc3C)cc2)cc1 | 25µM* | u | x | x | -8% | 35µM* | x | x | x | x
O=C(CCO)c1ccc(O)cc1 | 25µM* | -1% | 25µM* | 28µM* | 0% | 1.6µM* | -2% | u | 1.3µM* | -11%
Cc1cc(C)c2c(=O)cc(C(=O)Nc3ccc(S(=O)(=O)Nc4onc(C)c4C)cc3)oc2c1 | x | 13% | -5% | x | 126µM*[quencher] | x | x | x | x | x
CC(C)(C)c1nc(SCC(=O)NCc2ccco2)c2ccccc2n1 | 4% | -1% | -7% | -26% | -1% | -3% | x | x | x | x
N#Cc1c(SCC(=O)Nc2nc3ccc(Br)cc3s2)sc2c(O)cc(=O)[nH]c12 | x | x | -14% | u | x | -59% | x | x | x | x
O=C(O)c1cc(N=Nc2ccc(O)c(C(=O)O)c2)ccc1O | x | x | -7% | x | x | x | x | x | x | x
Cc1noc(C)c1-c1ccc2ncnc(NCc3cccs3)c2c1 | 3% | x | -9% | x | x | 14µM* | u | -52%[57.1 µM] | 32µM* | 36%[57.1 µM]
C=CCOc1ccccc1CN1CCCN(C)CC1 | x | x | 0% | 2% | x | u | x | x | x | x
O=S(=O)(c1cccc(-c2n[nH]c(=S)n2-c2ccccc2)c1)N1CCCC1 | x | x | x | x | x | -8% | x | x | x | x
